Assay outcomes: PubChem, National Center for Advancing Translational Sciences (NCATS)
Only some compounds are listed: those with a hit (about 22% of all), similar ones and a draw of the others.
Shiga toxin inh: inhibitors of Shiga toxin in Vero cells; Vero cells, Shiga toxin protein synthesis inhibition reporter; inhibition, % at 38.7 µM; actives 9.2% (n = 290,000); AID 2315; in the data active means inhibition mostly above about 28%, no sharp cut-off; inactive means mostly below about 43%; further: 0% is about no effect
LmPK inh: blocks Leishmania mexicana pyruvate kinase activity; Potency, µM (highest dose often 57.5 µM), for the others: top-dose activity change, negative = inhibition, hits mostly inhibitors; purified LmPK, Kinase-Glo ATP luminescence, 1 h; AID 1721; Q27686; actives 0.37% (n = 290,000); further: potency means the concentration at half of the fitted maximal effect; on the % scale 0 is the no-effect control and ±100 the full control effect
Target sequence (Q27686 whole entry, looked up): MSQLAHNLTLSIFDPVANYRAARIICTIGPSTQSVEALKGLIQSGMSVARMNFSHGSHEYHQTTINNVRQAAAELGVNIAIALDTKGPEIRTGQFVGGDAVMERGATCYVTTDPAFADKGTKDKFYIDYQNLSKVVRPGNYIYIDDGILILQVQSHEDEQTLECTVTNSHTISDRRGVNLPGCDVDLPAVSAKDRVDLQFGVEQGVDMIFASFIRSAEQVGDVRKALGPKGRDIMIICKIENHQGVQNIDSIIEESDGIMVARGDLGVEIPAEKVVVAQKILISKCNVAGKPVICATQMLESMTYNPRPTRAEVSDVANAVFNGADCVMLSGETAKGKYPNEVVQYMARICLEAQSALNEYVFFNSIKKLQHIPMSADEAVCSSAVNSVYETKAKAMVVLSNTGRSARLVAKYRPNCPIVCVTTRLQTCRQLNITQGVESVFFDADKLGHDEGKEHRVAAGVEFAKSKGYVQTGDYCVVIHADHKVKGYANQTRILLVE
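ATP generated from ADP (0.1 mM) and PEP (0.5 mM) by 0.1 nM LmPK over 1 h at room temperature (pH 7.2 imidazole buffer) was detected by coupled luciferase luminescence. Values were normalized to uninhibited and no-enzyme wells.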
Pf growth 96h: inhibits malaria parasite growth, 96 h. actives 6.9% (n = 320,000). P. falciparum luciferase reporter growth, 96 h. Potency, µM (series often up to 28.7 µM), inactives show at the top dose activity change, negative = inhibition, most hits filed as inhibitors. AID 504834; further: potency means the concentration at half of the fitted maximal effect; on the % scale 0 is the no-effect control and ±100 the full control effect
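Erythrocytes infected with luciferase-expressing P. falciparum were dispensed at 2% hematocrit and 0.05% parasitemia (final), then incubated with compounds 96 hours at 37 C in 5% CO2. Luminescence after detection reagent addition reported growth.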
Cycloheximide cs: affects cycloheximide protein synthesis inhibition readout, counter-screen; max response, %; actives 12% (n = 300,000); cell reporter, cycloheximide protein synthesis inhibition counterscreen; AID 2314; in the data active means max response mostly above about 13%, no sharp cut-off; inactive means mostly below about 14%; further: read at 38.3 µM for the half of the compounds with a filed dose; 0% is about no effect
Pf growth 48h: inhibits P. falciparum growth in the first generation, 48 h | actives 5.9% (n = 310,000) | Potency, µM (highest dose often 28.7 µM), for the others: top-dose activity change, negative = inhibition, usual class: inhibitors | P. falciparum luciferase growth in erythrocytes, 48 h; further: potency means the concentration at half of the fitted maximal effect; on the % scale 0 is the no-effect control and ±100 the full control effect
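In quantitative HTS format, infected erythrocytes bearing luciferase-reporter parasites were treated for a single generation at 37 C. Luminescence after adding detection reagent served as the growth measure.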
Active calls of the source: *; [ ] = dose if it differs, or a comment. Unless noted, the call rests on the fitted dose curve; in most records, active means well fitted inhibition curve with a large enough effect; inconclusive means small, poorly fitted or top-dose-only effect, or another doubt; inactive means no such curve, though single readings can be large or run the other way.

O=C(NC(CC(=O)N1CCCC(C(F)(F)F)C1)c1ccccc1)c1ccccc1Cl (stereo not drawn) was read as Shiga toxin inh -20.3, LmPK inh -9.4%, Pf growth 96h inconclusive, Cycloheximide cs -10.6 and Pf growth 48h 15.0%.
O=c1c(Cl)c(N/N=C/c2ccc(Br)cc2)cnn1-c1ccccc1 was read as Shiga toxin inh -7.9, LmPK inh 4.3%, Pf growth 96h -14.5% and Cycloheximide cs -1.7.
For Cc1noc(C)c1S(=O)(=O)Nc1ccc(C(=O)Nc2ccc(OC(F)(F)F)cc2)cc1 the results were Shiga toxin inh -5.3, LmPK inh 5.9%, Pf growth 96h inconclusive, Cycloheximide cs -10.6 and Pf growth 48h -20.2%.
`CCOC(=O)c1cc2c(C)n(-c3ccc(C)cc3)c(C)c2ccc1=O` gave Shiga toxin inh 119.8*, LmPK inh 4.7%, Pf growth 96h 0.0%, Cycloheximide cs 35.2* and Pf growth 48h inconclusive.
`C/C(=N\NC(=O)C1CC1)c1cccc(NC(=O)c2cccc(Cl)c2)c1` gave Shiga toxin inh 3.2, LmPK inh 4.0%, Pf growth 96h -18.0%, Cycloheximide cs -2.7 and Pf growth 48h inconclusive.
For COc1ccc(OC)c(/C=N/NC(=O)c2cc3c(OC)cc(OC)cc3[nH]2)c1 the results were Shiga toxin inh 7.5, LmPK inh -1.2%, Pf growth 96h inconclusive, Cycloheximide cs 24.9 and Pf growth 48h inconclusive.
Screening COc1cc(C(=O)OCC(C)=O)cc(NC(=O)c2ccco2)c1OC returned Shiga toxin inh -2.4, LmPK inh 7.9%, Pf growth 96h -18.1%, Cycloheximide cs 8.1 and Pf growth 48h 4.6%.
For CC#CCN1c2ccccc2[C@]23C[C@@H](C(=O)OC)N(S(=O)(=O)c4ccc([N+](=O)[O-])cc4)C2=NC(C(=O)OC)=C(C(=O)OC)[C@H]13 the results were LmPK inh -0.2%[11.5 µM].
C/C(=N\NC(=O)c1ccc(NS(=O)(=O)c2cccs2)cc1)c1ccccn1 was read as Shiga toxin inh 19.0, LmPK inh 1.6%, Pf growth 96h 11.7µM*, Cycloheximide cs 1.5 and Pf growth 48h inconclusive.
Screening Brc1ccccc1/C=N/Nc1ccccn1 returned Shiga toxin inh 50.9*, LmPK inh -24.6%, Pf growth 96h 144.1%, Cycloheximide cs 23.8* and Pf growth 48h 99.1%.
COc1ccc(N2CC(C(=O)N[C@@H](CC(C)C)C(=O)NC3CCCC3)CC2=O)cc1 (stereo partly drawn) was read as Shiga toxin inh 18.6, LmPK inh -1.8%, Pf growth 96h inconclusive, Cycloheximide cs -3.4 and Pf growth 48h inconclusive.
For CN(c1ccccc1)S(=O)(=O)c1cccc(NC(=O)CSc2ncc(C(F)(F)F)cc2Cl)c1 the results were Shiga toxin inh 3.0, LmPK inh -3.2%, Pf growth 96h 8.2%, Cycloheximide cs 3.2 and Pf growth 48h 0.9%.
C/C(=N\NC(=O)c1cc(O)ccc1O)c1cccc(NC(=O)c2cccc(Cl)c2)c1 was read as Shiga toxin inh 70.7*, LmPK inh -5.7%, Pf growth 96h inconclusive, Cycloheximide cs 40.7* and Pf growth 48h 8.9%.
For CC(C)=N/N=C(/c1ccc([N+](=O)[O-])cc1)C12CN3CN(CN(C3)C1)C2 the results were Shiga toxin inh -3.6, LmPK inh -0.9%, Pf growth 96h 13.1µM*, Cycloheximide cs -8.7 and Pf growth 48h 0.0%.
Screening O=[N+]([O-])c1ccc(Cl)c([N+](=O)[O-])c1 returned Pf growth 96h inconclusive and Pf growth 48h 10.4µM*.
`CC(Oc1ccc(Cl)cc1)C(=O)Nc1cccc(S(=O)(=O)N2CCOCC2)c1` (stereo not drawn) gave Pf growth 96h 10.4µM* and Pf growth 48h inconclusive.
For COc1ccc(O)c(/C=C(\C#N)C(=O)Nc2cccnc2)c1 the results were Shiga toxin inh -7.4, LmPK inh -3.1%, Pf growth 96h 1.3%, Cycloheximide cs 15.1 and Pf growth 48h -2.6%.
COC(=O)c1ccc(CN(c2ccc(C(=O)O)c(O)c2)S(=O)(=O)c2ccc(Cl)c([N+](=O)[O-])c2)cc1 was read as Shiga toxin inh 23.2, LmPK inh 2.3%, Pf growth 96h -16.7%, Cycloheximide cs 7.5 and Pf growth 48h -18.3%.
For O=C1c2cccc3cc([N+](=O)[O-])cc(c23)C(=O)N1/N=C/c1ccc(O)cc1O the results were Shiga toxin inh 17.3, LmPK inh -15.3%, Pf growth 96h inconclusive, Cycloheximide cs 15.1 and Pf growth 48h 11.7µM*.
